The supplement of paper PMC6555819

Key:
Assay in all cases: PBM binding z-score (relative to random genomic background probes); higher = stronger binding; sequences stand for … in GC…GCGATTGACAGCGTAGAATGAAGG
[1] = system: RARb homodimer (NR concentration 270 nM)
How it was run: (§1)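 Ligand-free nuclear receptor dimers were applied to custom Agilent 4×180K protein-binding microarrays whose double-stranded probes carried direct-repeat seeds, single-nucleotide variants, half-site ablations and random human genomic background sequences in 34-nt variable regions. Incubation lasted 1 h. Binding z-scores were computed against the random background probes from regression-normalized fluorescence.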

[2] = system: RARg:RXRa (NR concentration 270 nM, RXRa partner concentration 90 nM)
How it was run: as §1

[3] = system: RARg homodimer (NR concentration 270 nM)
How it was run: as §1

[4] = system: RXRa DBDmut IVT, anti-RXR (DBD mutation: RXRa K156A/R161A, NR concentration 90 nM)
How it was run: as §1

[5] = system: RXRa homodimer (NR concentration 180 nM)
How it was run: as §1

[6] = system: THRa:RXRa (NR concentration 90 nM, RXRa partner concentration 90 nM)
How it was run: as §1

[7] = system: THRa homodimer (NR concentration 90 nM)
How it was run: as §1

[8] = system: VDR homodimer (NR concentration 270 nM)
How it was run: as §1

Sequence	PBM binding z-score [1]	PBM binding z-score [2]	PBM binding z-score [3]	PBM binding z-score [4]	PBM binding z-score [5]	PBM binding z-score [6]	PBM binding z-score [7]	PBM binding z-score [8]
CCCATTAGTTGACCATAAGGGCAACCGAAGCTCG	2.53	1.4	0.963	0.208	0.666	2.07	1.89	1.05
TGAATGAGGTTAAAAATCAGGGAACGTGGCGTCG	0.129	1.38	0.835	1.26	2.24	1.67	-0.0675	0.4
AATACATGGTCACTAGGCCAGAGTAGGTACGAAT	0.707	0.578	1.01	-0.405	0.58	-0.00579	-0.302	0.15
ATCTCTAGGTCAAGATAGTTCAGTGAATGCAAAT	3.89	4.63	5.48	1.58	3.14	3.35	1.71	1.73
GCGACTGGGGCATCAGCAGGTTACCATTACTTAA	1.18	0.735	0.488	0.25	0.246	0.833	0.247	-0.0861
TAGCCTAGGTCATGCTGGCCAGTATAGTGTCGGC	3.02	3.72	4.32	0.579	2.71	3.03	0.898	-0.0948
CAGCCTAGGTCAGGGCCAATATAGGAGGAACGTT	2.42	3.05	3.61	0.0153	1.69	2.07	0.573	0.171
ATCTCTAGGTAAAAGTTCAGTCAATCCCGAGGAT	2.54	2.1	2.2	1.12	1.7	1.53	0.584	2.36
TCTATTAGTTGATAAGGGCAACCGAAACAGCGGA	1.39	0.857	0.844	1.2	0.562	1.4	0.878	0.573
TCTCGGAGGACACGTAAGGTCAGAGCTCGACATC	4.02	3.53	3.84	1.11	2.47	4.72	4.18	1.25
CCGACTGGGGCAGAAGGTTACCATAAGCCAGCCC	1.53	1.14	0.806	-0.593	1.04	0.31	-0.571	0.083
TCATAGAGGTAAACAGGTGAAAGTCCGTAAGTTA	0.716	0.649	0.356	1.07	1.1	0.843	-0.0526	-0.0713
TCTTGTAGATCAATAGAGCTTAAGAAAGTGCGCT	-1.12	-0.405	-0.425	-0.034	-0.343	-0.676	-1.11	-0.773
GCCTGTAGATCAAGGTTAAGAAAGACTAAGCTAA	0.243	0.329	0.0689	0.0892	0.822	1.14	-0.419	-0.568
GCTCGGAGGACAAGGTCAGAGCATTGTCCGTAGA	3.1	3.37	3.72	0.0327	2.61	2.87	1.51	0.838
CAGCCTAGATCAGGGCCAGTATAGGAGGAACGTT	-0.147	-0.262	-0.227	-0.728	-0.559	-0.634	-0.417	-0.384
CCCACTGGGCCAAGGTCATTGATCAGTCAAAGCA	3.19	3.57	3.06	0.687	3.2	3.3	2.16	3.07
AGATTGAGGTTAAGATCAGGGAAACAGAATACAT	1.42	2.1	1.78	1.36	2.48	2.7	1.12	0.928
TCTGCTAGGTCAGTTGCTCAGCTAACGAGCTGCC	1.89	2.18	3.06	0.567	0.527	1.01	-0.484	-0.87

Sequence	PBM binding z-score [1]	PBM binding z-score [2]	PBM binding z-score [3]	PBM binding z-score [4]	PBM binding z-score [5]	PBM binding z-score [6]	PBM binding z-score [7]	PBM binding z-score [8]
ATCTCTAGGTAAGGCTCAGTTCAGTGAAGAACGC	0.805	0.0838	-0.0338	0.317	-0.0677	0.831	0.732	1.36
ACTTACGGGTCAACGAGGTTACAGCACGCGTATA	3.89	6.06	5.3	2.37	6.55	4.46	1.51	3.71
TCTAGCAGGCCAGAGGGTCATTCAAGAGGTACGG	2.65	2.78	2.02	0.504	2.87	1.83	-0.373	1.28
TCTTGTAGATCAATAGTGGTTAAGAAAGTGCGCT	-0.161	-0.0273	-0.193	0.933	0.198	0.0334	-0.033	0.464
CCTTACCGGTCACTGACAGGTTATAGCATTTGGA	2.7	3.19	3.15	0.586	1.2	1	0.662	0.617
GCTCGGATGACAAGGTCAGAGCTTTGTCCGTAGA	2.57	2.42	2.02	0.22	2.15	2.5	1.09	0.292
TCGTGTAGATCAACAGGAGGTTAAGAAAGATCGA	0.472	0.729	0.231	-0.0769	0.672	0.819	-0.773	-0.463
TCTTGTAGATCAACAGGTGGTTAAGAAAGATCGA	-0.322	-0.241	-0.25	0.571	-0.126	-0.453	-0.243	-0.227
TAGCCTAGGTCATGGGCCAGTATCCCACGCGAAC	2.76	4	4.2	-0.01	3.19	3.18	1.65	0.301
ATCTCTAGGTAAGAATCAGTTCAGTGAAGAACGC	0.542	0.529	0.6	0.634	0.2	0.888	0.68	1.52
CCTAGTTGGTCAGGAGGTTACACACCGGATATGA	1.49	1.67	1.33	0.179	1.3	1.03	0.918	0.702
ATCTCTAGGTAACAAGTTCAGTGATAGAGAGGAC	1.92	1.05	1.57	1.06	0.757	1.38	0.931	2.93
CGTCCAAGATCAATGCTAGGTCAGTGAAAGCATT	2.31	1.93	1.33	0.097	0.272	1.75	0.486	0.299
CCTTACGGGTCACGAGGTTATGGCACGACGAGCG	3.8	6.05	5.55	1.3	6.91	3.72	1.19	1.71
TCGGCTAGGTCAGTTGGTCAGCTAACGAGCTGCC	2.79	2.88	3.91	0.368	0.942	1.14	-0.051	-0.233
CCGACTGGGGCATAAAGTTACCATAAGCCAGCCC	-0.229	-0.0793	0.0317	0.0675	0.0317	-0.417	-0.689	-0.27
ATCGAAAGGTCGTGAGGTGAGTAGACAGAAAGGC	2.99	4.61	3.94	1.15	5.39	3.28	1.3	0.659
GTTGCTAGGTCAGGTTGGTCAGCTAACGGGTACG	3.23	2.74	4.18	0.0427	1.4	2.02	1.06	0.821
CGACCAAGGTCAAAGGTCAGTGAAGAGATGACGG	5.51	8.66	8.05	3.97	10.4	4.71	2.27	3.83

Sequence	PBM binding z-score [1]	PBM binding z-score [2]	PBM binding z-score [3]	PBM binding z-score [4]	PBM binding z-score [5]	PBM binding z-score [6]	PBM binding z-score [7]	PBM binding z-score [8]
CGTCCAGGGTCAGAGAGGTCAGTGAATGCCGAGT	5.27	6.18	6.48	2.79	6.28	4.29	2.13	5.45
CGAACGAGGGCATGAGTGGATAGCAAATGCCGAT	0.496	1.27	1.61	2.02	0.916	1.04	-0.129	0.792
CCTACTGGGCCATTCATAGGTCATTGATCATATG	2.77	2.41	1.78	0.112	1.56	1.6	0.0409	0.415
TTACCAAGGTGAAGGGTCGTTGATGCACGCCTTG	1.79	2.19	1.14	0.00143	3.13	2.35	0.598	1.16
TCCGACAGGTGAAGGTAACTCAGGTACGCAGTCG	0.334	0.325	0.374	0.258	0.788	1.3	-0.0593	0.0508
TAGCCTAGGTCAGATCGGGCCAGTAGACGCTATA	1.76	2.74	3.37	-0.78	1.2	3.76	-0.385	-0.53
CCTCGGAGGACAGAAGGTCAGAGCCGTCCGCTTT	3.64	3.4	3.1	0.361	2	2.33	0.0553	-0.0393
GCGACTGGGGCAAAGCAGGTTACCACAAGGTTGG	1.08	0.456	0.439	-0.219	0.39	3.04	-0.328	-0.626
GCTATTAGTTGTAAGGGCAACCGAATGATTCTCG	1.47	0.411	0.637	0.96	0.441	1.73	1.18	0.507
GCTAGTTGGTCAGTAAAAAGTCACACACCGGTCG	1.33	0.522	0.701	0.212	0.223	0.00328	-0.343	0.168
ACTAGCAGACCAAGGGTCACTCAAGATTAGTCCG	3.58	3.6	3.3	0.335	3.57	2.42	-0.116	1.2
CTCGAAAGGTCGGTTGAGGTGATTATACGGATAA	2	2.51	2.53	0.846	2.12	4.96	1.15	0.404
ACTCACGGGTCAACGAGGTTATAGCACGCGTATA	3.5	5.72	4.98	2.83	6.42	4.03	1.03	4.51
TCTGCTAGGTCAACGAGGGTCAGCTAATCTGCTA	4.57	5.29	6.13	1.47	3.94	4.76	1.14	0.552
CAAACTAGGTCACGAAAGTTCAAAGTCGAATGAC	5	6.73	7.67	2.96	5.99	4.31	1.46	4.82
TCTTGTAGATAAGCAGGTTAAGAAAGCTGGCCAA	-0.166	-0.153	-0.231	0.319	0.245	0.129	-0.622	-0.0851
GCGAGCAGGCCATTTGGGTCACTCAATGACGGGC	1.96	1.09	1.37	0.115	0.824	1.85	0.687	0.921
CAAACTAGGTCACAGAGGCCAAAGTCCGTGCGTA	3.73	4.88	5.37	2.45	3.63	3.66	1.54	2.62
